# Laboratory results: PubChem BioAssay AID1259336 (Sattelle Laboratory, UCL Respiratory, Division of Medicine, …, 2017)
# Activity calls are given as the source filed them. No stated cut-off is given here; in the data, active means log2 fold change growth below about -1.8; inactive means the rest.
# Experiment: C. elegans growth inhibition, whole organism, log2 fold change (AID 1259336);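 further: growth scored by imaging after five days at 20 °C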
# Conditions: anthelmintic screen, active compounds read low
row,Compound,log2 fold change growth
1,C[C@@H]1[C@H](O)[C@@H](C)C=CC=CC=CC=CC=CC=CC=C[C@H](O[C@@H]2O[C@H](C)[C@@H](O)[C@H](N)[C@@H]2O)C[C@@H]2O[C@](O)(C[C@@H](O)C[C@@H](O)[C@H](O)CC[C@H](O)C[C@@H](O)CC(=O)O[C@H]1C)C[C@H](O)[C@H]2C(=O)O,0.0153 (inactive)
2,CC(C)(C)c1cc(C(=O)N2CCN(c3nccnc3C#N)CC2)n(Cc2ccccc2)n1,-0.0659 (inactive)
3,O=S(=O)(c1ccc(Cl)cc1)N1CCN(C(=S)NCc2ccco2)CC1,-0.203 (inactive)
4,COC(=O)c1cccc2oc(-c3cccc(OC)c3NC(=O)c3cc(-c4ccccc4)on3)nc12,-0.13 (inactive)
5,COc1ccc(C2=NN(C3CCCCCC3)C(=O)[C@@H]3CC=CC[C@H]23)cc1OCCCCOc1ccc(-c2nn[nH]n2)cc1,-0.0946 (inactive)
6,CC(C)(CN)c1nc(-c2ccc(Cl)c(O)c2)c(-c2ccnc(N)n2)[nH]1,-0.414 (inactive)
7,Cc1cc(C)cc(COc2ccc3c(C)c(CCC(=O)O)c(=O)oc3c2C)c1,-0.0961 (inactive)
8,Cc1nc(-c2cccc(NCc3ccccc3)c2)[nH]c1C,0.123 (inactive)
9,CO[C@@H](C(=O)N1Cc2[nH]nc(NC(=O)c3ccc(N4CCN(C)CC4)cc3)c2C1)c1ccccc1,0.339 (inactive)
10,CCc1ccc([C@@H]2C[C@H](C(F)(F)F)n3ncc(C(=O)NCc4ccc(OC)cc4)c3N2)cc1,-1.82 (active)
11,Cc1nn(C)cc1[C@H](C)Nc1nncc(-c2ccc(C(F)(F)F)cc2)n1,0.429 (inactive)
12,COc1ccc(-c2onc(C(F)(F)F)c2-c2ccc(Cl)cc2)c(O)c1,0.102 (inactive)
13,CNC(=O)[C@@H]1Cc2c([nH]c3cc(Cl)ccc23)C2(CCN(CCc3ccccc3)CC2)N1,0.551 (inactive)
14,COc1ccc(C(=N)N)cc1-c1cn(-c2ccc(C(=N)N)cc2)nn1,-0.0296 (inactive)
15,CCOc1ccc(OCC(=O)Nc2cc(C)cc(C)c2)cc1,-0.0899 (inactive)
16,CC(C)[C@H](NC(=O)Cc1cccc2ccccc12)C(=O)Nc1cccc(C#N)c1,0.334 (inactive)
17,c1csc(-c2cnc3sc(NCC4CCOCC4)nn23)c1,-0.257 (inactive)
18,Cc1ccc(NC(=O)c2cc(S(=O)(=O)NC(C)(C)C)ccc2C)nc1,0.26 (inactive)
19,CCn1ncc2c(NC3CCOCC3)c(CNC(=O)c3ccnn3C)c(C)nc21,-0.407 (inactive)

row,Compound,log2 fold change growth
1,CCCCN(CCCC)c1c(C#N)cc(S(=O)(=O)Nc2ccccc2)cc1C#N,-0.631 (inactive)
2,COC(=O)c1c(NC(=O)c2cc3ccccc3oc2=O)sc2c1CCN(Cc1ccccc1)C2,-0.125 (inactive)
3,Cc1cccc(NC(=O)c2cc(S(=O)(=O)N(C)c3ccc(F)cc3)ccc2Cl)n1,-0.21 (inactive)
4,CS(=O)(=O)c1cccc(-c2cnc3[nH]cc(-c4ccc(CCC(=O)O)cc4)c3c2)c1,0.172 (inactive)
5,O=C(NC1CCCCC1)N1CCN(Cc2ccc3c(c2)OCO3)CC1,-0.153 (inactive)
6,CS(=O)(=O)N1CCC(Cn2nc(Cc3cccc4ccccc34)c3c(N)ncnc32)CC1,-0.695 (inactive)
7,CC1CCCN(C(=O)C(C)Nc2cc(Cl)ccc2N2CCOCC2)C1 (stereo not drawn),0.538 (inactive)
8,CNc1nnc(Sc2cnn(-c3ccccc3)c(=O)c2Cl)s1,-0.948 (inactive)
9,O[C@@H](c1cc(C(F)(F)F)nc2c(C(F)(F)F)cccc12)[C@H]1CCCCN1,-0.189 (inactive)
10,O=C(Nc1nnc(-c2ccc(Cl)s2)o1)c1ccc(Cl)s1,0.518 (inactive)
11,C[C@@H](C(=O)Nc1ccc2oc(-c3ccncc3)nc2c1)c1ccccc1,0.0616 (inactive)
12,Cc1cnc(CCNC(=O)c2cc(-c3ccc(Cl)cc3)cs2)[nH]1,-0.147 (inactive)
13,CCc1nc2ccc(C(=O)NCc3ccc4c(c3)OCO4)cn2c1N(C)Cc1cccs1,-0.917 (inactive)
14,Nc1ncc(Br)cc1-c1nc2ncc(Cl)cc2[nH]1,0.329 (inactive)
15,CNC1C(OC2C(OC3C(O)C(O)C(N=C(N)N)C(O)C3N=C(N)N)OC(C)C2(O)C=O)OC(CO)C(O)C1O (stereo not drawn),-0.00587 (inactive)
16,CCCCc1ccc(NC(=O)Nc2ccc(O[C@H]3CCCC[C@@H]3N(C)c3ccccc3)c(F)c2)cc1,-0.0752 (inactive)
17,COc1cccc(NC(=O)c2c(NC(=O)c3cccnc3)sc3c2CCC3)c1,-1.12 (inactive)
18,CN(C(=O)c1cc2c(-c3cncnc3)cccc2[nH]1)c1ccccc1,-0.492 (inactive)
19,COc1ccc(Nc2ccccc2NC(=O)c2ccc(=O)[nH]c2)cc1,-0.31 (inactive)
